A selection: hits, their analogues and other compounds. The true share with any hit is near 10%.
PNC inhibitor: inhibitors of perinucleolar compartment assembly; PC3M PTB-GFP, PNC prevalence imaging, 16 h; stronger effect = lower value; activity change (PNC), negative = inhibition, % at 10 µM; 140,000 tested, 3.1% active; AID 2417;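 active = readout at or below -70, meaning at least 70% loss of cells showing the perinucleolar compartment, a nuclear body marking cancer cells; inconclusive = readout between -30 and a set limit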;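 also: plate controls were DMSO wells for no effect and camptothecin positive control wells for full effect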
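Compounds are pinned in duplicate onto adhered PC3M cells stably expressing GFP-tagged PTB and incubated 16 h at 37 C. Cells are then fixed, nuclei stained with Hoechst, and PNC-positive cells counted.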
ALDH1A1 inh: ALDH1A1 (human) enzyme inhibition. P00352. Purified ALDH1A1, NADH fluorescence, propionaldehyde substrate. Potency, µM (highest dose often 75.3 µM), for the others: at the highest dose activity, negative = inhibition, hits mostly inhibitors. 220,000 tested, 7.3% active;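 also: potency is read from the fitted curve at half-maximal effect; plate controls were no enzyme wells and a reference inhibitor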
Target sequence (P00352 whole entry, looked up): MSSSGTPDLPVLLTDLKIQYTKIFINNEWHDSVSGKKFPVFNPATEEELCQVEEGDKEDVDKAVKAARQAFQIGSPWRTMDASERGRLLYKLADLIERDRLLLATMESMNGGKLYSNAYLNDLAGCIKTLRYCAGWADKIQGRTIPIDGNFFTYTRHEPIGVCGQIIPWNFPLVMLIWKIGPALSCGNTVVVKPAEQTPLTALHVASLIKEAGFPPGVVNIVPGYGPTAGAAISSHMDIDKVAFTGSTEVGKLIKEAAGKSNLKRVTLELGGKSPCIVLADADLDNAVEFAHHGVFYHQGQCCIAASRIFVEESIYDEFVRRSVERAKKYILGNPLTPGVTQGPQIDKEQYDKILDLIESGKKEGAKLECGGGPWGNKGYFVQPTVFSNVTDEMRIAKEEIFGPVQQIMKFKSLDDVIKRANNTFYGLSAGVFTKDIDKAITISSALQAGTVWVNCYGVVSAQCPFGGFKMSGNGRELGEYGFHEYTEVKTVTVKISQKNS
HPGD inh: inhibitors of human 15-hydroxyprostaglandin dehydrogenase (HPGD). 150,000 tested, 4.3% active. P15428. Potency, µM, for inactives: at the highest dose activity change, negative = inhibition, most hits filed as inhibitors. purified HPGD, NADH fluorescence kinetic, PGE2 substrate; also: potency is read from the fitted curve at half-maximal effect
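20 nM HPGD preincubated 15 min at room temperature with compound in 50 mM Tris-HCl pH 8, 0.01% Tween 20. Started with 1 mM NAD+ and 30 uM prostaglandin E2; NADH fluorescence (360/450 nm) read 5 times over 30-s intervals, last minus first.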
Lamin A splicing: changes lamin A minigene splicing in HeLa cells; 200,000 tested, 0.01% active; HeLa LMNA splicing GFP/RFP minigene ratio, 48 h; Potency, µM (doses to about 46.1 µM), without a hit: at the top dose ratio change, negative = inhibition, most hits filed as inhibitors; active = well fitted inhibition curve with a large enough effect in the signal ratio, with a control signal flat, not every such curve was filed as active; inconclusive = small, poorly fitted or top-dose-only effect, or effect the other way, or a change in a side signal; the % refers to the signal ratio; also: potency is read from the fitted curve at half-maximal effect
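Read-out is the ratio of GFP to DsRed2 object intensity, acquired by 488 nm laser-scanning cytometry on HeLa lamin A-EGFP minigene reporter cells. Compound incubation 48 hrs at 37 °C in Opti-MEM with 2% FBS; DMSO 0.5% final.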
12-hLO inh: 12-hLO (ALOX12) enzyme inhibition. P18054. purified 12-hLO, xylenol orange hydroperoxide absorbance. Potency, µM (doses to about 57.1 µM), without a hit: at the top dose activity change, negative = inhibition, most hits filed as inhibitors. 150,000 tested, 0.12% active. AID 1452; active = well fitted inhibition curve with a large enough effect; inconclusive = small, poorly fitted or top-dose-only effect; also: potency is read from the fitted curve at half-maximal effect; nearly all actives have a fitted effect of over 55% in size
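Purified human 12hLO (150 nM), preincubated 15 min with compound, then 40 uM arachidonic acid for 30 min, room temperature, Hepes pH 7.0 with 0.01% Triton X-100. Hydroperoxide detected by ferrous iron/xylenol orange; 573/405 nm absorbance ratio gives reaction progress.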
The depositor's hits bear a star; ? = inconclusive; nt = not tested or not shown; [ ] = another dose, or the depositor's remark. Unless noted, calls follow the shape of the dose curve; as a rule, active = well fitted inhibition curve with a large enough effect (not every such curve was filed as active); inconclusive = small, poorly fitted or top-dose-only effect, or another doubt; inactive = no such curve, though single readings can be large or run the other way. Unless noted, % is scaled to controls: 0 for no effect and ±100 for the full control effect.

SMILES	PNC inhibitor	ALDH1A1 inh	HPGD inh	Lamin A splicing	12-hLO inh
CCCC(=O)Nc1cc(C(=O)O)ccc1S(=O)(=O)c1ccc(C)cc1	-113*	?	-17%	-5%	0%
COc1cccc(/C=N/Nc2ncnc3scc(-c4ccccc4)c23)c1OC	12	?	18µM*	13%	-1%
CCn1c2ccc(/C(C)=N\O)cc2c2cc(/C(C)=N\O)ccc21	-22	-2%	2.8µM*	-14%	-8%
CC(C)CNC(=O)c1cc(-c2ccc(Cl)c(Cl)c2)on1	29	-12%	-11%	?	-2%
S=c1[nH]cc(Cc2ccccc2)s1	47	10µM*	20µM*	7%	-3%
CC(C)CO/N=C1/C[C@@H](O)[C@@H](O)[C@@H]2[C@@H]3C(=O)N(Cc4ccccc4)C(=O)[C@H]3CC[C@@H]12	nt	9%[13.5 µM]	nt	nt	nt
COc1ccc2c(c1)OC[C@H]1c3cc4c(cc3O[C@@H]21)OCO4	nt	1%	-9%	nt	nt
O=C(c1ccco1)N(Cc1cccs1)C1CCS(=O)(=O)C1 (configuration not stated)	38	-5%	-6%	1%	6%
O=C(N/N=C/c1cccnc1)c1cc(-c2cccs2)nc2ccccc12	-25	?	?	?	-11%
CCNc1ncc2nc(-c3ccccc3)c(=O)n(-c3ccc(OC)cc3)c2n1	nt	?	?	nt	-1%
Cc1ccc(C(=O)CC(c2cccs2)S(=O)(=O)c2ccc(C)cc2)cc1 (configuration not stated)	-2	-10%	-11%	-6%	-4%
COc1cc(C=O)ccc1OCCOc1ccccc1[N+](=O)[O-]	36	?	?	0%	-2%
Cc1cccc(Cc2c(C)nc3nc(SCc4ccccc4F)nn3c2C)c1	nt	nt	nt	-8%[46 µM]	nt
O=C(/C=C/c1ccc(N2CCCCC2)c([N+](=O)[O-])c1)c1ccc(O)cc1	nt	25µM*	nt	?	nt
COc1cc(O)c2c(=O)cc(-c3ccccc3)oc2c1	nt	6%	-4%	nt	9%
O=C(c1ccc(S(=O)(=O)c2ccccc2)cc1)N1CCc2ccccc2C1	-27	-15%	18µM*	?	-6%
CC(C)CCNC(=S)Nc1ccccn1	?	6.3µM*	-7%	-3%	?
COc1ccc(OC)c2sc(NC(=O)CCSc3ccccc3)nc12	-88*	-10%	?	?	-3%
Cc1ccccc1C(=O)NCCc1nnc(SCC(=O)Nc2nc(-c3ccccc3)cs2)n1C	68	-2%	0%	2%	-1%
O=C(Cc1c(F)cccc1Cl)NCC1CCCO1 (configuration not stated)	-6	3%	-7%	-3%	0%
COc1ccc(C2C(C(=O)Nc3ccc(OC)c(OC)c3)c3ccccc3C(=O)N2C)cc1 (configuration not stated)	nt	2%	nt	-11%[9.22 µM]	nt
Cc1ccc(-c2noc(CCC(=O)NCC3CCCO3)n2)cc1 (configuration not stated)	4	-5%	18µM*	12%	-2%
C=CCn1c(SCCN2CCCCC2)nc2c1c(=O)[nH]c(=O)n2C	27	-11%	-9%	3%	-2%
COCCn1c(=O)c(-c2cc(F)cc(F)c2)nc2cnc(N(C)C)nc21	nt	2%	nt	8%	nt
COc1ccc(S(=O)(=O)NCC2CCCN(C(=O)C=C(C)C)C2)cc1 (configuration not stated)	nt	4.5µM*	nt	?	nt
SMILES	PNC inhibitor	ALDH1A1 inh	HPGD inh	Lamin A splicing	12-hLO inh
COC(=O)c1c(NC(=O)C2COc3ccccc3O2)sc2c1CCN(C(C)=O)C2 (configuration not stated)	?	32µM*	?	?	-5%
CCOC(=O)CSc1nnc([C@H](Cc2ccccc2)NC(=O)OC(C)(C)C)o1	1	-15%	-11%	1%	-1%
CN(C)c1ccc(NS(=O)(=O)c2ccc(-c3csnn3)cc2)cc1	nt	8.9µM*	nt	nt	nt
O=S(=O)(CCC(F)=C(F)F)c1nnnn1C1CCCCC1	nt	18%	-7%	nt	nt
Fc1ccc(C2c3[nH]c4ccccc4c3CCN2Cc2cccn2-c2ncccn2)cc1 (configuration not stated)	nt	10µM*	nt	nt	nt
O=c1cc(-c2ccccc2)nc2nc(-c3ccco3)[nH]n12	-117*	?	-26%	15%	-1%
CC1(C)NC(=O)N(CCOCCOc2ccc3ccccc3c2Br)C1=O	-111*	-8%	-25%	-7%	6%
Cc1cc(=O)[nH]c(-n2ncc(C#N)c2N)n1	nt	-6%	nt	-12%[46 µM]	nt
Cc1ccc(/C=C2\SC(N3CCCC3)=NC2=O)cc1	nt	12%	nt	-13%[46 µM]	nt
O=[N+]([O-])c1cccc(CSc2ncnc3ccccc23)c1	nt	22µM*	nt	?	nt
CC1(C)CC(=O)CC(=O)/C1=N\Nc1c(Cl)cc(Cl)cc1Cl	?	6.3µM*	-4%	-2%	-8%
CC(=O)Nc1ccc2nc(C)n(Cc3ccc(Cl)cc3)c(=O)c2c1	-90*	2%	-22%	?	-5%
CCOc1cc(Cn2c(-c3ccc(O)c(OCC)c3)nc3ccccc32)ccc1O	nt	nt	nt	-24%[46 µM]	nt
COC(=O)C1CC(=O)c2ccsc2C1 (configuration not stated)	-109*	5%	-1%	-7%	-2%
O=C(NCc1ccccc1)c1ccc(C2SCC(=O)N2Cc2ccccc2)cc1 (configuration not stated)	86	-6%	10µM*	?	46%
Cc1ccc(N2CCN(C(=O)c3c4c(nc5ccccc35)C(=O)N(C3CCCCC3)C4)CC2)c(C)c1	nt	nt	nt	-8%[46 µM]	nt
O=C(NCc1ccccn1)c1coc(=O)c(Br)c1	-87*	?	?	9%	-3%
CCOC(=O)C1=C(C)N[C@@]2(O)c3ccccc3C(=O)[C@@]12O	38	32µM*	-7%	?	0%
COCCOC(=O)C1=C(C)N(c2ccccc2)C(=O)NC1c1cccc([N+](=O)[O-])c1 (configuration not stated)	-10	?	-12%	-2%	1%
COc1cccc(Nc2ncc3nc(-c4ccccc4)c(=O)n(C[C@H]4CCCO4)c3n2)c1	nt	4%	-6%	nt	-3%
NC(=O)C1CCN(c2ncnc3c(-c4ccccc4)nsc23)CC1	?	-11%	-11%	?	1%
CCc1ccc(CNC(=O)c2cnc3sc(N4CCOCC4)nn3c2=O)cc1	nt	nt	nt	8%[46 µM]	nt
COCCOC(=O)C1=C(C)NC(=S)NC1/C=C/c1ccccc1 (configuration not stated)	18	0.79µM*	-15%	-8%	-11%
CN(C)CCc1c[nH]c2ccc(CC3COC(=O)N3)cc12 (configuration not stated)	nt	0%	-5%	?	3%
Cc1ccc(O)c(C(=O)c2cnc3onc(-c4ccc(F)cc4)c3c2)c1	-21	14µM*	13µM*	?	4%

Source: PubChem
